The structures appear in SMILES notation. About 83,000 compounds went through this panel and 20% of them were active in at least one assay; those are over-represented in the sample as a whole.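 Cells were grown in 96-well plates and exposed to the test compound at a single concentration for 48 hours; results are reported as percent growth, with values below 10 considered active.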 Values without a mark were called inactive. Calls of active or inactive are those of the source.

Data on 15 compounds can be found in PubChem BioAssay (NCI).

Test systems include NCI-H23 lung; NCI-H226 lung; NCI-H322M lung; HOP-62 NSCLC; NCI-H460 lung; NCI-H522 lung; A549/ATCC NSCLC; 786-0 renal; DU-145 prostate.
Holding throughout (test): NCI-60 one-dose screen, 48 h (100 = growth as untreated, 0 = no growth, -100 = all killed)
Conditions in all cases: 10 µM unless noted

Take `Cc1ccc(NC(=O)CSc2nnc3n(Cc4ccccc4)c(=O)c4c(C)c(C(N)=O)sc4n23)cc1`: the growth was 78.4% with NCI-H23 lung; 28.9% in the test with NCI-H226 lung; 46.2% in the test with NCI-H322M lung; -7.47% (active) in the test on HOP-62 NSCLC; -40.9% (active) in the test on NCI-H460 lung; 31.5% in the test with NCI-H522 lung. In addition, the growth was 77.7% with A549/ATCC NSCLC, 16.9% in the test on 786-0 renal and 39% with DU-145 prostate.
Turning to `S=C(Nc1ccc(C2=NCCN2)cc1)Nc1ccc(C2=NCCN2)cc1`, the growth with NCI-H23 lung was 82.7%; with NCI-H226 lung it was 86.8%; in the test on NCI-H322M lung it was 117%; in the test on HOP-62 NSCLC, 99.6%; in the test on NCI-H460 lung, 106%; in the test with NCI-H522 lung, 97.2%. The figures for the growth with A549/ATCC NSCLC, with 786-0 renal and in the test with DU-145 prostate were 99.9%, 98.2% and 107%, respectively.
Take `O=C1Cc2cc(CCn3cncn3)c(Cl)cc2N1`: the growth was 24.1% with NCI-H23 lung; 74.8% in the test with NCI-H226 lung; 92.7% in the test on NCI-H322M lung; 69.6% in the test on HOP-62 NSCLC; 83.9% in the test on NCI-H460 lung; 32.8% in the test with NCI-H522 lung. For the same compound, the figures for the growth in the test with A549/ATCC NSCLC, in the test on 786-0 renal and in the test on DU-145 prostate were 59.8%, 94.7% and 96.5%, respectively.
With `Cc1ccc(NC(=O)COC(=O)c2ccc(S(=O)(=O)N3CCCCCC3)cc2)cc1`, the growth is 107% in the test on NCI-H23 lung; 90.8% with NCI-H226 lung; 131% in the test on NCI-H322M lung; 96.4% in the test with HOP-62 NSCLC; 106% with NCI-H460 lung; 96% in the test with NCI-H522 lung. In addition, the growth with A549/ATCC NSCLC is 97.2%; in the test on 786-0 renal, 103%; in the test on DU-145 prostate, 108%.
`O=Cc1c[nH]c2ccc(NC(=O)OCc3ccccc3)cc12`: the growth in the test with NCI-H23 lung was 95.4%; with NCI-H226 lung, 89.7%; in the test with NCI-H322M lung it was 88.6%; in the test with HOP-62 NSCLC, 105%; with NCI-H460 lung, 68.4%; in the test with NCI-H522 lung, 94.1%. Moreover, the growth in the test on A549/ATCC NSCLC is 106%; with 786-0 renal it was 95.8%; in the test on DU-145 prostate it was 113%.
Take `COc1ccc2c(c1)[nH]c(=O)c1c3cc(OC)c(OC)cc3cn21`: the growth in the test with NCI-H23 lung is 42.5%; in the test with NCI-H226 lung it was 44.6%; in the test with NCI-H322M lung, 20.7%; in the test on HOP-62 NSCLC it was 47.4%; in the test with NCI-H460 lung, 6.39% (active); in the test on NCI-H522 lung, -2.16% (active). In addition, the growth with A549/ATCC NSCLC is -22.1% (active); with 786-0 renal, 32.1%; in the test on DU-145 prostate it was -87.2% (active).
Consider `COc1ccc(-c2cncn2-c2ccc(-c3nc4cc(OC)c(OC)c(OC)c4s3)cc2)cc1N`, for which the growth in the test with NCI-H23 lung was 72.9%; with NCI-H226 lung it was 64.5%; in the test with NCI-H322M lung, 84.1%; in the test with HOP-62 NSCLC it was 101%; with NCI-H460 lung it was 51.4%; in the test with NCI-H522 lung, 46%. Moreover, the growth was 47.9% in the test on A549/ATCC NSCLC, 55.2% in the test with 786-0 renal and 92.6% with DU-145 prostate.
On to `CCCCCCCC/C=C\CCCCCCCCOc1ccccc1CC(=O)NCC[N+]1(C)CCCC1`, for which the growth is 78.1% in the test with NCI-H23 lung; 92.6% in the test with NCI-H226 lung; 103% with NCI-H322M lung; 80.6% in the test with HOP-62 NSCLC; 52.2% with NCI-H460 lung; 46.9% with NCI-H522 lung. For the same compound, the values for the growth in the test with A549/ATCC NSCLC, in the test on 786-0 renal and in the test with DU-145 prostate were 75%, 80.8% and 90.8%, respectively.
Take `CN1C(=O)/C(=C/c2nc(-c3cccc(F)c3)n3ccccc23)c2ccccc21`: the growth is 83.7% with NCI-H23 lung; 84.4% with NCI-H226 lung; 80.8% in the test on NCI-H322M lung; 80.7% with HOP-62 NSCLC; 56.1% in the test on NCI-H460 lung; 40% in the test with NCI-H522 lung. Moreover, the growth is 44.9% with A549/ATCC NSCLC, 70.7% in the test on 786-0 renal and 82.6% in the test on DU-145 prostate.
As for `COc1cc(C2NC(c3ccc(Cl)cc3)C(C)C(=NC(=O)c3cnccn3)C2C)cc(OC)c1OC` (stereo not given), the growth with NCI-H23 lung is 90.7%; in the test with NCI-H226 lung it was 102%; in the test with NCI-H322M lung, 113%; in the test on HOP-62 NSCLC, 117%; in the test on NCI-H460 lung, 103%; in the test on NCI-H522 lung, 85.4%. The growth in the test on A549/ATCC NSCLC is 98.8%; in the test with 786-0 renal, 91.6%; in the test on DU-145 prostate it was 115%.
In the case of `O=C1C[C@@H]2/C(=C(O)\C=C\c3ccccc3)C(=O)C=C[C@@H]2O1`, the growth in the test with NCI-H23 lung is 77%; in the test on NCI-H226 lung, 39.9%; in the test with NCI-H322M lung it was 26.1%; with HOP-62 NSCLC, 2.64% (active); with NCI-H460 lung it was 12.1%; with NCI-H522 lung it was -66.3% (active). For the same compound, the values for the growth with A549/ATCC NSCLC, with 786-0 renal and with DU-145 prostate were 36.7%, -46.7% (active) and -16.8% (active), respectively.
As for `COc1cc2c(cc1OC)C1CCN3C(=O)CCC3N1CC2` (stereo not given), the growth is 99.3% in the test with NCI-H23 lung; 113% in the test with NCI-H226 lung; 124% in the test with NCI-H322M lung; 121% with HOP-62 NSCLC; 107% in the test on NCI-H460 lung; 107% with NCI-H522 lung. In addition, the values for the growth in the test on A549/ATCC NSCLC, in the test on 786-0 renal and in the test on DU-145 prostate were 113%, 103% and 111%, respectively.
Take `CC(CCC(=O)O)(NC(=O)c1ccc([N+](=O)[O-])cc1)C(=O)O` (stereo not given): the growth in the test with NCI-H23 lung is 98.4%; in the test on NCI-H226 lung it was 111%; with NCI-H322M lung, 107%; with HOP-62 NSCLC, 92.8%; with NCI-H460 lung it was 107%; in the test with NCI-H522 lung, 106%. Further, the growth in the test with A549/ATCC NSCLC was 107%; in the test on 786-0 renal, 105%; in the test on DU-145 prostate, 104%.
For the compound `O=C(COC(=O)[C@H](C[Se][Se]C[C@H](NC(=O)c1ccc(Br)cc1F)C(=O)OCC(=O)c1ccc(F)cc1)NC(=O)c1ccc(Br)cc1F)c1ccc(F)cc1`, the growth was -37.3% (active) with NCI-H23 lung; -73.2% (active) in the test with NCI-H226 lung; -23.2% (active) with NCI-H322M lung; -6.31% (active) in the test on HOP-62 NSCLC; -35.6% (active) with NCI-H460 lung; -85.2% (active) in the test with NCI-H522 lung. The growth in the test with A549/ATCC NSCLC is -41.2% (active); in the test with 786-0 renal, -94.6% (active); in the test on DU-145 prostate, -100% (active).
As for `NNC(=O)C1CC2c3ccccc3C1c1ccccc12` (stereo not given), the growth with NCI-H23 lung was 101%; with NCI-H226 lung, 101%; in the test with NCI-H322M lung, 116%; in the test on HOP-62 NSCLC, 112%; in the test with NCI-H460 lung, 115%; with NCI-H522 lung it was 87%. Moreover, the growth is 113% in the test on A549/ATCC NSCLC, 105% in the test on 786-0 renal and 115% with DU-145 prostate.
